SMILES strings stand for the structures. Counter-ions that a name gives are not always drawn.

We go through 40 compounds from the supplement of paper PMC12024424.

For the assay, the system named is Staphylococcus aureus Sa2 (MRSA, cystic fibrosis isolate). Put plainly: growth reduction vs untreated control (viable cell count); higher = stronger antibacterial activity; extreme values may be limits of the assay. To be noted: 0.1 mM; 24 h. As to the method: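 Single-dose screen of the MedChem Express Drug Repurposing Library (0.1 mM, 1% DMSO) against planktonic MRSA S. aureus Sa2 (CF isolate) in TSB in 96-well plates, 37 °C aerobic, 24 h. Assays were run in triplicate and repeated twice.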
`CCCCCNC(=N)N/N=C/c1c[nH]c2ccc(OC)cc12` [Tegaserod (maleate)] yielded a growth reduction of 100%.

`CC(C(=O)O)c1ccc2c(c1)CC(=O)c1ccccc1S2` (stereo not given) [Zaltoprofen] registered a growth reduction of 98%.

For `CCCCN(CCCC)CCC(O)c1cc2c(Cl)cc(Cl)cc2c2cc(C(F)(F)F)ccc12` (stereo not given) [Halofantrine hydrochloride], the growth reduction was 94%.

With `O=c1nc(OC[C@@H]2COCCO2)cc2n1CCc1cc(C#CC3CC3)ccc1-2`, the growth reduction worked out at 93%.

Turning to `O=C(O)C[C@H]1CCc2c1[nH]c1ccc(OCc3ccc(C4CCCC4)c(C(F)(F)F)c3)cc21` [Etrasimod], the growth reduction worked out at 100%.

`CC(C)(C)OC(=O)N[C@H]1CCCCC/C=C\[C@@H]2C[C@@]2(C(=O)NS(=O)(=O)C2CC2)NC(=O)[C@@H]2C[C@@H](OC(=O)N3Cc4cccc(F)c4C3)CN2C1=O` [Danoprevir] came in with a growth reduction of 100%.

In turn, `Cc1cc(OCCCS(C)(=O)=O)cc(C)c1-c1cccc(COc2ccc3c(c2)OC[C@H]3CC(=O)O)c1` [Fasiglifam] came in with a growth reduction of 100%.

In turn, `OCCN1CCN(CC/C=C2/c3ccccc3Sc3ccc(C(F)(F)F)cc32)CC1` [Flupentixol dihydrochloride] showed a growth reduction of 100%.

Take `CC/C(=C(/CC)c1ccc(O)cc1)c1ccc(O)cc1` [Diethylstilbestrol]: the growth reduction is 100%.

With `CC(C)Nc1nc2cc(Cl)c(Cl)cc2n1[C@H]1O[C@@H](CO)[C@H](O)[C@@H]1O` [Maribavir], the growth reduction came out at 94%.

Compound `O=C(NCC12CC3CC(CC(C3)C1)C2)c1cc(CCCNCCCO)ccc1Cl` [AZD9056 (hydrochloride)] had a growth reduction of 100%.

Compound `N#CC(c1ccc(Cl)cc1)c1c(Cl)cc(-n2ncc(=O)[nH]c2=O)cc1Cl` (stereo not given) [Diclazuril] had a growth reduction of 100%.

Compound `Nc1ncccc1-c1nc2ccc(-c3ccccc3)nc2n1-c1ccc(C2(N)CCC2)cc1` [Miransertib] showed a growth reduction of 95%.

Compound `Cc1nc(Nc2ccc(F)cc2)nc(N2CCc3ccccc3C2C)c1C` (stereo not given) [Revaprazan (hydrochloride)] had a growth reduction of 100%.

Compound `Cc1ccc(C(=O)N(CCCN)[C@@H](c2nc3cc(Cl)ccc3c(=O)n2Cc2ccccc2)C(C)C)cc1` [Ispinesib] displayed a growth reduction of 100%.

For `CN(C)C(=O)/C=C/CNCCOc1ccc(/C(=C(/CC(F)(F)F)c2ccccc2)c2ccc3[nH]nc(F)c3c2)cn1`, the growth reduction turned out to be 100%.

`COCC[n+]1c2c(n(Cc3cnccn3)c1C)C(=O)c1ccccc1C2=O` [Sepantronium (bromide)] displayed a growth reduction of 100%.

As for `CC1(C)CCC2=C(O1)c1ccccc1C(=O)C2=O` [β-Lapachone], the growth reduction was 100%.

For `C#C[C@]1(O)CC[C@H]2[C@@H]3CCc4cc(OC5CCCC5)ccc4[C@H]3CC[C@@]21C` [Quinestrol], the growth reduction turned out to be 99%.

`CCCCCCCCCCCCN1CCCCCC1=O` [Laurocapram]: the growth reduction came to 100%.

As for `C[C@H](Nc1cc(-c2cnn(C)c2)cc(Nc2cnccn2)n1)c1ccc(F)cc1` [Ilginatinib (maleate)], the growth reduction turned out to be 95%.

The compound `CC(=O)OCC(=O)[C@@]1(O)CC[C@H]2[C@@H]3CCC4=CC(=O)C=C[C@]4(C)[C@H]3C(=O)C[C@@]21C` [Prednisone acetate] displayed a growth reduction of 100%.

Turning to `Cc1cc2c(cc1CC(=O)c1sccc1S(=O)(=O)Nc1onc(C)c1Cl)OCO2` [Sitaxsentan (sodium)], the growth reduction was determined as 90%.

Compound `CC(C)(C)c1cc(C(C)(C)C)c(NC(=O)c2c[nH]c3ccccc3c2=O)cc1O` [Ivacaftor] had a growth reduction of 99%.

With `CC(C)(C(=O)NCC(F)(F)C(F)(F)F)C(=O)N[C@@H]1C(=O)Nc2ccccc2-c2ccccc21`, the growth reduction came out at 90%.

`C=CC(=O)N1CC[C@@H](Oc2nc(Nc3ccc(N4CCC(N5CCN(C)CC5)CC4)cc3)c(C(N)=O)nc2CC)C1` [Naquotinib (mesylate)] came in with a growth reduction of 100%.

Consider `COc1c(-c2ccc3cc(NS(C)(=O)=O)ccc3c2)cc(-n2ccc(=O)[nH]c2=O)cc1C(C)(C)C` [Dasabuvir], for which the growth reduction was found to be 93%.

`CCN(CC)CCOc1ccc(/C(=C(/Cl)c2ccccc2)c2ccccc2)cc1` [Enclomiphene (citrate)] returned a growth reduction of 100%.

The compound `CC(C)c1cc(Oc2c(Br)cc(NC(=O)CC(=O)O)cc2Br)ccc1O` [Eprotirome] yielded a growth reduction of 100%.

Take `O=C(NC(=Nc1cc(C(F)(F)F)[nH]n1)Nc1cc(F)cc(Cl)c1)c1cccc(Cl)c1` [Parimifasor]: the growth reduction was 100%.

`O=c1ccc2ccc(O)c(O)c2o1` [Daphnetin] displayed a growth reduction of 98%.

`C#C[C@]1(OC(C)=O)CC[C@H]2[C@@H]3CCC4=C[C@@H](OC(C)=O)CC[C@@H]4[C@H]3CC[C@@]21C` [Ethynodiol diacetate] registered a growth reduction of 94%.

`NC(=O)c1cccc2cn(-c3ccc([C@@H]4CCCNC4)cc3)nc12` [Niraparib (tosylate)] had a growth reduction of 99%.

Turning to `CC/C(=C(/c1ccc(/C=C/C(=O)O)cc1)c1ccc2[nH]ncc2c1)c1ccc(F)cc1Cl` [Brilanestrant], the growth reduction stood at 100%.

With `CCCCCCCCc1ccc(CCC(N)(CO)CO)cc1` [Fingolimod], the growth reduction came to 100%.

`Cc1cccc(Nc2ccccc2C(=O)O)c1C` [Mefenamic acid] displayed a growth reduction of 100%.

For `c1ccc(-c2ccc(C(c3ccccc3)n3ccnc3)cc2)cc1` (stereo not given) [Bifonazole], the growth reduction was found to be 100%.

`Cc1cc([C@H](C)Nc2nccc(N3C(=O)OC[C@@H]3[C@@H](C)F)n2)ncc1-c1ccnc(C(F)(F)F)c1` displayed a growth reduction of 97%.

Turning to `CN(C)CCOc1ccc(/C(=C(/CCCl)c2ccccc2)c2ccccc2)cc1` [Toremifene (citrate)], the growth reduction was found to be 100%.

In turn, `O=C(O)c1cc(-c2ccc(F)cc2F)ccc1O` [Diflunisal] yielded a growth reduction of 98%.
